According to PubChem BioAssay AID652100 (National Center for Advancing Translational Sciences (NCATS), 2013):
Calls of active or inactive are those of the source.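 How the source made its calls: active means compounds that bring Gaucher patient macrophage uptake of dying cells up to about normal macrophage levels; inactive means the rest.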

assay: Extended Characterization of Activators of N370S glucocerebrosidase as a Potential Chaperone Treatment of Gaucher Disease: Efferocytosis Index; conditions: Gaucher patient macrophages, apoptotic Jurkat efferocytosis imaging
Description: Glucocerebrosidase (GCase) catalyzes the hydrolysis of beta-glucocerebroside (GC) to glucose and ceramide in lysosomes. Mutations in the glucocerebrosidase gene result in Gaucher disease, an autosomal recessive lysosomal storage disorder. Many of the mutations encountered in patients with Gaucher disease are missense alterations that may cause misfolding, decreased stability and/or mistrafficking of this lysosomal protein. […] These inhibitors include iminosugar analogs and other inhibitors that were discovered as part of previous work. However, the enhancement of enzyme activity by the chaperone action of an enzyme inhibitor must be balanced against the direct inhibition of the enzyme. […] In this extended characterization of our probe, we have further characterized the activity of probes in relevant models of Gaucher disease. This assay examine efferocytosis in patient-derived macrophages following compound incubation. NIH Chemical Genomics Center [NCGC] NIH Molecular Libraries Probe Production Centers Network [MLPCN] MLPCN Grant: MH086442 Assay Submitter (PI): Ellen Sidransky, NHGRI
Jurkat T-cells were stained with green cell tracker (Molecular Probes), and apoptosis was induced using UVB radiation for 2 min (BioRad). […] The number of T-cells taken up by macrophages was counted and normalized to the number of cells per field.

| Structure (SMILES) | outcome |
| --- | --- |
| C#Cc1ccc(NC(=O)c2cnn3c(C)cc(C)nc23)cc1 | active; similar to control |
